This note sets out measurements from PubChem BioAssay (EPA / NIEHS).

Several values for one entry are separate records, joined by “and”; a condition that tells them apart may be missing. Identical values can stand only once. Results filed as inconclusive are left out. More than one record can exist for a structure, and the calls need not agree. Activity calls are given as the source filed them. How the source made its calls, unless noted: active means hit-call score of the fitted dose curve at least 0.9, where 1 is the maximum; inactive means score below 0.9.

The term AC50 denotes the concentration giving half of the maximal activity seen.

Assay [1] has as its target Retinoic acid receptor RXR-alpha (Homo sapiens) (UniProt P19793). Put plainly: ATG_RXRa_TRANS: Attagene TRANS-FACTORIAL HepG2 Assay for human Retinoid X Receptor alpha (RXRa) (AID 2283012; active means hit-call score of the fitted dose curve at least 0.9, where 1 is the maximum). The method in brief:
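Cells (HepG2) carried transiently transfected GAL4-responsive reporter units. Following a 24 h chemical incubation, reporter mRNA induction was read via RT-PCR fragment analysis; DMSO served as negative control and baseline.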

Assay [2] concerns the target human Retinoid X Receptor beta (RXRb), RXRB (gene 6257) (UniProt P28702). Description: ATG_RXRb_TRANS: Attagene TRANS-FACTORIAL HepG2 Assay for human Retinoid X Receptor beta (RXRb) (AID 2283013; active means hit-call score of the fitted dose curve at least 0.9, where 1 is the maximum). The method in brief: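 Multiplexed TRANS reporter assay in HepG2; 24 h dosing; reporter mRNA by RT-PCR/CE fluorescence; gain-of-signal relative to DMSO.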
Assay [3] concerns the target human Thyroid Receptor alpha (THRa1), THRA (gene 7067) (UniProt P10827). Description: ATG_THRa1_TRANS: Attagene TRANS-FACTORIAL HepG2 Assay for human Thyroid Receptor alpha (THRa1) (AID 2283014; active means hit-call score of the fitted dose curve at least 0.9, where 1 is the maximum). The method in brief: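 Transcripts from GAL4-UAS-driven reporters, measured after 24 h compound exposure by RT-PCR plus capillary electrophoresis of 6-FAM-labeled fragments, were fitted for gain of signal relative to DMSO. Cells: transiently transfected HepG2 expressing NR-Gal4 chimeras.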

Read-out in assay [4]: E-selectin (Homo sapiens) (UniProt P16581)
Description: BSK_3C_Eselectin: BioMAP Diversity Plus: 3C Assay for Eselectin Biomarker Activity (AID 2283015).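 On outcome: cell surface E-selectin protein quantified by ELISA 24 h after dosing.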 The settings on record: primary human endothelial cells (HUVEC); actives raise or lower the signal. The method in brief:
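E-selectin ELISA readout, fitted bidirectionally relative to DMSO, taken 24 h post-dosing in HUVEC cultures of the 3C system. Overt cytotoxicity tracked with sulforhodamine B staining of parallel wells.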

Read-out in assay [5]: Interleukin-1 alpha (IL1a), IL1A (gene 3552)
Put plainly: BSK_BE3C_IL1a: BioMAP Diversity Plus: BE3C Assay for Interleukin-1 alpha (IL1a) Biomarker Activity (AID 2283016). The settings on record: primary human bronchial epithelial cells; actives raise or lower the signal. The method in brief: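 Cultures of primary human bronchial epithelial cells receive test chemical. After 24 h, IL-1a is quantified by ELISA, while parallel wells are fixed in TCA and SRB-stained for total protein. Changes in either direction are fitted relative to DMSO.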

Read-out in assay [6]: Monocyte Chemoattractant Protein-1 (MCP1), CCL2 (gene 6347)
Put plainly: BSK_3C_MCP1: BioMAP Diversity Plus: 3C Assay for Monocyte Chemoattractant Protein-1 (MCP1) Biomarker Activity (AID 2283017). The conditions noted are these: primary human endothelial cells (HUVEC); actives raise or lower the signal. The method in brief:
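MCP-1 was measured by ELISA 24 h after dosing in primary HUVEC 3C cultures and fitted in both directions relative to DMSO; cytotoxicity was checked by SRB total-protein staining in parallel wells.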

Read-out in assay [7]: Monocyte Chemoattractant Protein-1 (MCP1), CCL2 (gene 6347)
Description: BSK_4H_MCP1: BioMAP Diversity Plus: 4H Assay for Monocyte Chemoattractant Protein-1 (MCP1) Biomarker Activity (AID 2283018). The settings on record: primary human endothelial cells (HUVEC); actives raise or lower the signal. The method in brief: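 Readout: MCP-1 ELISA on compound-treated HUVEC, sampled 24 h post-dosing. Baseline and negative control DMSO; bidirectional fit. Overt toxicity checked alongside by sulforhodamine B protein staining at time of biomarker measurement.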

Read-out in assay [8]: Human Leukocyte Antigen - DR isotype (HLADR), HLA-DRA (gene 3122)
Put plainly: BSK_3C_HLADR: BioMAP Diversity Plus: 3C Assay for Human Leukocyte Antigen - DR isotype (HLADR) Biomarker Activity (AID 2283019).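 On outcome: ELISA of cell-surface HLA-DR on HUVEC 24 h after dosing.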 The settings on record: primary human endothelial cells (HUVEC); actives raise or lower the signal. The method in brief: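 Bidirectional fitting against DMSO was applied to the HLA-DR ELISA signal from human umbilical vein endothelial cells, 24 h post-dose. Cytotoxicity came from parallel SRB total-protein staining; 3C proliferation was counted by SRB at 48 h.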

Read-out in assay [9]: Interleukin-8 (IL8), CXCL8 (gene 3576)
Description: BSK_3C_IL8: BioMAP Diversity Plus: 3C Assay for Interleukin-8 (IL8) Biomarker Activity (AID 2283020). The settings on record: primary human endothelial cells (HUVEC); actives raise or lower the signal. The method in brief: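 Human vascular endothelial cells (umbilical vein) in the 3C system; IL-8 level detected by ELISA at 24 h post-dose, with DMSO as baseline.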

Read-out in assay [10]: Monokine induced gamma interferon (MIG), CXCL9 (gene 4283)
Description: BSK_3C_MIG: BioMAP Diversity Plus: 3C Assay for Monokine induced gamma interferon (MIG) Biomarker Activity (AID 2283021).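 On AC50: MIG protein level measured by immunoassay in the treated endothelial cultures.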 The settings on record: primary human endothelial cells (HUVEC); actives raise or lower the signal. The method in brief: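 After 24 h of treatment, human umbilical vein endothelial cultures (3C system) had their MIG biomarker level determined by ELISA, with DMSO serving as negative control.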

The nature of assay [11]: BSK_3C_SRB: Viability Assessment in the BioMAP Diversity Plus: 3C Assay (AID 2283023).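 Further: fitted both ways against DMSO so a hit may be signal rise or drop.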 The conditions noted are these: primary human endothelial cells (HUVEC). The method in brief: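 Cytotoxicity readout in parallel HUVEC 3C cultures: after 24 h compound exposure, cells fixed with 10% TCA, stained with 0.1% SRB and read at 560 nm. Gain or loss relative to DMSO fitted.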

Read-out in assay [12]: Matrix Metallopeptidase 1 (MMP1), MMP1 (gene 4312)
Put plainly: BSK_BE3C_MMP1: BioMAP Diversity Plus: BE3C Assay for Matrix Metallopeptidase 1 (MMP1) Biomarker Activity (AID 2283024). The settings on record: primary human bronchial epithelial cells; actives raise or lower the signal. The method in brief:
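Dose cells, wait 24 h, run MMP1 ELISA; cells are human bronchial epithelial primaries. Both increases and decreases relative to DMSO counted.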

Assay [13] is described as follows: BSK_3C_Vis: BioMAP Diversity Plus: 3C Assay for Morphology Visualization (AID 2283025).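 Further: fitted both ways so gain or loss versus DMSO counts.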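 On AC50: light microscopy image of cell morphology used as background control.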 The conditions noted are these: primary human endothelial cells (HUVEC). The method in brief: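 Endothelial cells from human umbilical vein were treated with test chemicals for 24 h and inspected by light microscopy for changes in cell conformation.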
Read-out in assay [14]: Pselectin, SELP (gene 6403)
Put plainly: BSK_4H_Pselectin: BioMAP Diversity Plus: 4H Assay for Pselectin Biomarker Activity (AID 2283026). The conditions noted are these: primary human endothelial cells (HUVEC); actives raise or lower the signal. The method in brief:
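Human vascular endothelium from umbilical vein; P-selectin measured by ELISA at 24 h post-dose, with cytotoxicity checked by sulforhodamine B total-protein staining in parallel cultures (0.1% SRB after 10% TCA fixation, read at 560 nm).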

Assay [15] in a line: BSK_4H_SRB: Viability Assessment in the BioMAP Diversity Plus: 4H Assay (AID 2283027).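 Further: cells exposed to compound for 24 h before staining.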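 On AC50: curves fitted both ways versus DMSO so AC50 may be loss or gain.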 The conditions noted are these: primary human endothelial cells (HUVEC). The method in brief:
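Human umbilical vein endothelial cells, 24 h after chemical dosing; total protein measured by 0.1% sulforhodamine B staining after 10% TCA fixation, read at 560 nm. Bidirectional fitting against DMSO.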

Read-out in assay [16]: Thrombomodulin, THBD (gene 7056)
Put plainly: BSK_3C_Thrombomodulin: BioMAP Diversity Plus: 3C Assay for Thrombomodulin Biomarker Activity (AID 2283029). The settings on record: primary human endothelial cells (HUVEC); actives raise or lower the signal. The method in brief: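 Thrombomodulin ELISA, human primary HUVEC, 24 h post-dose; data fitted in both directions relative to DMSO.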

Read-out in assay [17]: Urokinase-type plasminogen activator receptor (uPAR), PLAUR (gene 5329)
Description: BSK_4H_uPAR: BioMAP Diversity Plus: 4H Assay for Urokinase-type plasminogen activator receptor (uPAR) Biomarker Activity (AID 2283030). The settings on record: primary human endothelial cells (HUVEC); actives raise or lower the signal. The method in brief:
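uPAR level read by ELISA on HUVEC cultures (BioMAP 4H) 24 h post-dosing, analyzed for gain or loss relative to DMSO. Parallel SRB staining assessed overt cytotoxicity.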

The nature of assay [18]: BSK_BE3C_SRB: Viability Assessment in the BioMAP Diversity Plus: BE3C Assay (AID 2283028). The settings on record: primary human bronchial epithelial cells. The method in brief: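 Cytotoxicity read-out: SRB (0.1%) staining of TCA-fixed (10%) human lung bronchial epithelial cells, absorbance 560 nm, 24 h post-dosing. Curves fitted both directions relative to DMSO.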
Assay [19] deals with human RAR-related Orphan Receptor gamma (RORg), RORC (gene 6097) (UniProt P51449). Put plainly: ATG_RORg_TRANS: Attagene TRANS-FACTORIAL HepG2 Assay for human RAR-related Orphan Receptor gamma (RORg) (AID 2283011; active means hit-call score of the fitted dose curve at least 0.9, where 1 is the maximum). The method in brief: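 Reporter transcripts from a transfected RORg-GAL4 chimera in HepG2 cells were quantified 24 h after dosing by RT-PCR, 6-FAM labelling, HpaI digestion and capillary electrophoresis; increases over DMSO baseline were fitted.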

The target of assay [20] is human Vitamin D Receptor (VDR), VDR (gene 7421) (UniProt P11473). Description: ATG_VDR_TRANS: Attagene TRANS-FACTORIAL HepG2 Assay for human Vitamin D Receptor (VDR) (AID 2283022; active means hit-call score of the fitted dose curve at least 0.9, where 1 is the maximum). The method in brief:
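Transactivation by an exogenous VDR-Gal4 chimera in transiently transfected HepG2 cells was measured as reporter transcript level 24 hours after chemical treatment. RT-PCR products were analysed by capillary electrophoresis and fitted in the positive direction relative to DMSO.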

Chain of human Retinoid X Receptor beta (RXRb), RXRB (gene 6257) (P28702 whole entry, looked up, the tested form may be a part): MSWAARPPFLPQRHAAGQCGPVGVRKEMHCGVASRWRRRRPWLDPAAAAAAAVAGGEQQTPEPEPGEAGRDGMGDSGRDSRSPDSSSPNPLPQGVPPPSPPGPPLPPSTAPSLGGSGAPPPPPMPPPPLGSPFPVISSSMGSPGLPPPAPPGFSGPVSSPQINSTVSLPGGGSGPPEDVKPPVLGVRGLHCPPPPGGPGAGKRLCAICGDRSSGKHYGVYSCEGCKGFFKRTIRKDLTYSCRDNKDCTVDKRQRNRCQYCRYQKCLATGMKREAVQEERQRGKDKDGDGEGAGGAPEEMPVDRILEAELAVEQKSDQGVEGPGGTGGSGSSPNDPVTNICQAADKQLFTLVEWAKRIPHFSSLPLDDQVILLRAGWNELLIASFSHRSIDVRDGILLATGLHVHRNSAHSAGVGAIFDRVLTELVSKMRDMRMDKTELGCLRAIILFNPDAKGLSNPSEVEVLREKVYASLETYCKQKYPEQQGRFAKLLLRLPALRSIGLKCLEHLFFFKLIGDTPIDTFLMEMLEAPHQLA
Chain of human Vitamin D Receptor (VDR), VDR (gene 7421) (P11473 whole entry, looked up, the tested form may be a part): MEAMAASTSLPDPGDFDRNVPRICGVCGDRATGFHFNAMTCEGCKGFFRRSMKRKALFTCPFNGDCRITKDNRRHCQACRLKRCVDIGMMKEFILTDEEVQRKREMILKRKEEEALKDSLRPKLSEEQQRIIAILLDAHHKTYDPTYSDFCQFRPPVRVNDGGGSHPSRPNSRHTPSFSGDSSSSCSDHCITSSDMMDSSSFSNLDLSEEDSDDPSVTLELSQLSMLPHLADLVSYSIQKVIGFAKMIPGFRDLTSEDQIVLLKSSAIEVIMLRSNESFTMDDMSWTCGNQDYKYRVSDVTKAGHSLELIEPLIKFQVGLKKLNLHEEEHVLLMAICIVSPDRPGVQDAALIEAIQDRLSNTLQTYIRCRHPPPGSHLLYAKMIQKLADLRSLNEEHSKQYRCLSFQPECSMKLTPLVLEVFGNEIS
Chain of Retinoic acid receptor RXR-alpha (Homo sapiens) (P19793 whole entry, looked up, the tested form may be a part): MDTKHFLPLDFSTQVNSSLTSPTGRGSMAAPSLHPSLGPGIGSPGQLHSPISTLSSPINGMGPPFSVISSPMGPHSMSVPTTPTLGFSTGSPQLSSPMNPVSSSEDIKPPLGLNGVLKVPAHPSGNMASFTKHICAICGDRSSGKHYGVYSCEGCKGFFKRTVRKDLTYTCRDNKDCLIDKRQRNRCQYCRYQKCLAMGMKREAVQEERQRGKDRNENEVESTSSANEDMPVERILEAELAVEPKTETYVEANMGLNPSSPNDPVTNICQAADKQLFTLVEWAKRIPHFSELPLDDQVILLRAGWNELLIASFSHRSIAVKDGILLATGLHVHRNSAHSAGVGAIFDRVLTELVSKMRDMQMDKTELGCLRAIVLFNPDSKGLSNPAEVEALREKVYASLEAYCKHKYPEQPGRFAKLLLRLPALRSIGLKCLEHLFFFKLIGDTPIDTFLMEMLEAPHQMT
Chain of E-selectin (Homo sapiens) (P16581 whole entry, looked up): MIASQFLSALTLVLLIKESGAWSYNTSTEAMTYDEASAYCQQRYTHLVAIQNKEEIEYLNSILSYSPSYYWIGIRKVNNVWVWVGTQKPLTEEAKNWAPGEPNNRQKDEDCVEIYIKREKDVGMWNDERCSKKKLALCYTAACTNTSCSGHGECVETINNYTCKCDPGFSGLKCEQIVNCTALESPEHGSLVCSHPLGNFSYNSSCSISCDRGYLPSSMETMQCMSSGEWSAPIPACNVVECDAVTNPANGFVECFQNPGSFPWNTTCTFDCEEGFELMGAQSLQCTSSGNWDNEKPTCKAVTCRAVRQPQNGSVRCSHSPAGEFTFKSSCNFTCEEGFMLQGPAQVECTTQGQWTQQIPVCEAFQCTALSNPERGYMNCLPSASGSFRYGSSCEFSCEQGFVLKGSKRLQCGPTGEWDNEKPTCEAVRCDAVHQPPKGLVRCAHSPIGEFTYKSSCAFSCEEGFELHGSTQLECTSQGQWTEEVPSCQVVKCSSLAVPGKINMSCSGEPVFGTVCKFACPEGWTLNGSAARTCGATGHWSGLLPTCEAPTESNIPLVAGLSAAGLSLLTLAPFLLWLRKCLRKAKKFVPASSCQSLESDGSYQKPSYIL
Chain of human RAR-related Orphan Receptor gamma (RORg), RORC (gene 6097) (P51449 whole entry, looked up, the tested form may be a part): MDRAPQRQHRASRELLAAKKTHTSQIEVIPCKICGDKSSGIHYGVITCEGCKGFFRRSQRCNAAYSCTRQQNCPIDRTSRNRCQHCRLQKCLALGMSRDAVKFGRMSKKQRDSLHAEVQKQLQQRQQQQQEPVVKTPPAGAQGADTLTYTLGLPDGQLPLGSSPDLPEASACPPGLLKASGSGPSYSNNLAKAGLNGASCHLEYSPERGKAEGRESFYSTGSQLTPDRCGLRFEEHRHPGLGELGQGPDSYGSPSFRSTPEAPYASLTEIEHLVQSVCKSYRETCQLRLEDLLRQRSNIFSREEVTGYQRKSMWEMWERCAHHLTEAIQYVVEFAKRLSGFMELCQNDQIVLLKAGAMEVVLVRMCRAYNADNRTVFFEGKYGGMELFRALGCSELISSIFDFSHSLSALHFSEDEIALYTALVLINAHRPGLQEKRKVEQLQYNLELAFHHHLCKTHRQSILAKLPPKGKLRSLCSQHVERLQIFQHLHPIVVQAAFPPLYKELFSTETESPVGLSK
Chain of human Thyroid Receptor alpha (THRa1), THRA (gene 7067) (P10827 whole entry, looked up, the tested form may be a part): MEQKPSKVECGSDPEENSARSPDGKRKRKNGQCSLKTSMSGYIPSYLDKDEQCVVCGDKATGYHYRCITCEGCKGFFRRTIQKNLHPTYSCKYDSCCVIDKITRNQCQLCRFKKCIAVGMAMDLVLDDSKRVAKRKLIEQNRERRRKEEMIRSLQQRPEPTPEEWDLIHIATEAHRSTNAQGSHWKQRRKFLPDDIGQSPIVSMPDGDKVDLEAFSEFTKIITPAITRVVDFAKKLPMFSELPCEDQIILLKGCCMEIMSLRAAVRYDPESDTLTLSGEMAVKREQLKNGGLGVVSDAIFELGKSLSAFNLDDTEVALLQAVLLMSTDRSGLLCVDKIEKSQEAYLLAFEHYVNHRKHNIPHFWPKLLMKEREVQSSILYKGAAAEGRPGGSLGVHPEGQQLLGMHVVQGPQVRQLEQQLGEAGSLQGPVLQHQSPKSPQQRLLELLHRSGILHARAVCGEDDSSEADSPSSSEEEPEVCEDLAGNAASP

Regarding `CCOC(=O)C(O)(c1ccc(Cl)cc1)c1ccc(Cl)cc1`, the outcome in [1], in assay [2], in assay [3], in [5] and in [16] was inactive. Besides, the concentration at half-maximal activity (AC50) in assay [4] is 32 µM (active); in [6], 31 µM (active); in assay [7], 25.3 µM (active); in [8] it was 31.3 µM (active); in assay [9], 31.1 µM (active); in assay [10], 39.4 µM (active). Moreover, the concentration at half-maximal activity (AC50) in assay [11] is 34.5 µM (active); in assay [12], 8.5 µM (active); in assay [13] it was 37.3 µM (active); in assay [14], 32.2 µM (active); in assay [15], 32.2 µM (active); in assay [17], 31.3 µM (active).

In the case of `O=C(NC(=O)c1c(F)cccc1F)Nc1cc(Cl)c(OC(F)(F)C(F)F)c(Cl)c1`, the result in assay [1], in assay [2], in assay [3], in assay [4], in [5] and in [6] was inactive. In addition, the outcome in assay [7], in assay [8], in [9], in assay [10], in assay [11] and in assay [12] was inactive. Further, the outcome in assay [14], in [15], in assay [18], in assay [16] and in [17] was inactive. Further, the concentration at half-maximal activity (AC50) in assay [13] is 39 µM (active).

On to `C1CC2OC2CC1C1CO1` (stereo unspecified), for which the compound was called inactive in assay [19], in assay [4], in assay [5], in assay [6], in assay [7] and in assay [8]. The result in assay [10], in [20], in assay [11], in assay [12], in assay [13] and in assay [14] was inactive. The result in assay [15], in [18], in assay [16] and in assay [17] was inactive.

On to `O=S(=O)(O)C(F)(F)C(F)(F)C(F)(F)C(F)(F)C(F)(F)C(F)(F)F`, for which the outcome in [19], in assay [1], in assay [2], in assay [4], in assay [5] and in [6] was inactive. For the same compound, the result in assay [7], in [8], in assay [9], in assay [10], in assay [20] and in assay [11] was inactive. Besides, the result in assay [12], in [13], in assay [15], in [16] and in [17] was inactive. Further, the AC50 in assay [12] was 44.3 µM (active) and 37.7 µM (active).

For `Cc1cc2c3c(c1)C(c1ccccc1)=N[C@@H](NC(=O)c1ccncc1)C(=O)N3CC2`, the result in [19], in [1], in [4], in [5], in [6] and in [7] was inactive. For the same compound, the outcome in [8], in [9], in [10], in assay [20], in assay [11] and in [12] was inactive. Besides, the outcome in assay [13], in assay [14], in assay [15], in [16] and in assay [17] was inactive.

With `O=C(NC(=O)c1cc(F)c(F)cc1Cl)Nc1cc(F)ccc1N1CCC(C(=O)O)CC1`, the result in assay [19], in assay [4], in assay [5], in assay [6], in [7] and in [8] was inactive. For the same compound, the result in assay [9], in assay [10], in assay [11], in assay [12], in assay [13] and in assay [14] was inactive. Further, the outcome in assay [15], in assay [16] and in [17] was inactive.
